Data from PubChem BioAssay (NCATS).
Results filed as inconclusive are left out. Calls of active or inactive are those of the source. Unless noted, calls come from the whole dose curve; as a rule, active = well fitted curve in the direction sought with a large enough effect; inconclusive = small, poorly fitted or top-dose-only effect, or another doubt; inactive = no such curve, though single readings can be large; an effect the other way counts as inactive or inconclusive.

How the values were obtained:
[1] = biological target: Lysosomal acid glucosylceramidase (Homo sapiens) (UniProt P04062); experiment: Glucocerebrosidase-p2 (AID 348; in the data active = potency below about 10 µM; note: potency is the fitted concentration of half-maximal effect); settings: purified GBA, blue fluorogenic substrate, 40 min
Sequence of Lysosomal acid glucosylceramidase (Homo sapiens) (P04062 whole entry, looked up): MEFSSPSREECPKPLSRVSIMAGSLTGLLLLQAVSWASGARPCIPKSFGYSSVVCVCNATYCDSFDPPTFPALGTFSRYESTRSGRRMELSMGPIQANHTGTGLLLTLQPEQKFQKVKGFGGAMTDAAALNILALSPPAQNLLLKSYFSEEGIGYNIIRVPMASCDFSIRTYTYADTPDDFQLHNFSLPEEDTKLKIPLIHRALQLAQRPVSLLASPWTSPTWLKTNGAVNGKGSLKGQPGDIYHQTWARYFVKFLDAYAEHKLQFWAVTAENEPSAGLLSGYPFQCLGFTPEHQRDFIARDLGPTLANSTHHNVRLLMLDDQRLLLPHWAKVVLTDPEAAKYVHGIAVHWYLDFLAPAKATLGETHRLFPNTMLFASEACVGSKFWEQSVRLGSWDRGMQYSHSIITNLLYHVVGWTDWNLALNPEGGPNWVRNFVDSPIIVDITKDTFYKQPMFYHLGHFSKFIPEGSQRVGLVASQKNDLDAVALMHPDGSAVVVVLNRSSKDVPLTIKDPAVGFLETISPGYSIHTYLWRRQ
Method in brief: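 Normal human glucocerebrosidase (0.2 nM) with blue fluorogenic substrate (80 uM final) in citrate/phosphate pH 5.9 with 10mM sodium taurocholate, 0.01% tween-20; 40 min RT, NaOH/glycine stop; fluorescence Ex 365/Em 440; AC50 from a titration from 0.6 nM upwards.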

[2] = AP1 Signaling Pathway (AID 357; active = well fitted curve in either direction with a large enough effect, not every such curve was filed as active;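 note: ME-180 reporter cells stimulated with EGF at its EC50 level; % is set by controls: 0 for no effect and ±100 for the full control effect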); settings: ME-180 AP-1-bla reporter, EGF-induced, beta-lactamase ratio, 5 h; at 7.69 µM (top of the series) unless noted
Method in brief: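 First, ME-180 AP-1-bla cells were cultured overnight at 37 °C in low-serum Opti-MEM. Next, titrated compounds with EC50 EGF were incubated 5 hours. Finally, CCF4 was added for 2.5 hours and the 460/530 nm ratio recorded.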

[3] = Stat Signaling Pathway (AID 446; active = well fitted curve in either direction with a large enough effect, not every such curve was filed as active;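 note: ME-180 cervical cancer cells given 40 pM IL-6 alongside compound; SIE-controlled beta-lactamase reporter measured as 460/530 nm FRET emission ratio; % is set by controls: 0 for no effect and ±100 for the full control effect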); settings: ME-180 SIE beta-lactamase reporter, IL-6 stimulated, 5 h; at 7.69 µM (top of the series) unless noted
Method in brief: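 Compound effects on IL-6-induced STAT reporter activity were measured in ME-180 cells. After overnight culture, cells were co-treated with 40 pM IL-6 for 5 hrs before beta-lactamase substrate loading at room temperature.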

[4] = biological target: Glucocorticoid receptor (Homo sapiens) (UniProt P04150); experiment: GR-GFP Redistribution (AID 450;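 active = compounds whose dose series gives a full or clear partial fitted curve of increased nuclear translocation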; note: potency is the fitted concentration of half-maximal effect); settings: U2OS GR-GFP nuclear translocation, laser cytometry, 2 h
Sequence of Glucocorticoid receptor (Homo sapiens) (P04150 whole entry, looked up, the tested form may be a part): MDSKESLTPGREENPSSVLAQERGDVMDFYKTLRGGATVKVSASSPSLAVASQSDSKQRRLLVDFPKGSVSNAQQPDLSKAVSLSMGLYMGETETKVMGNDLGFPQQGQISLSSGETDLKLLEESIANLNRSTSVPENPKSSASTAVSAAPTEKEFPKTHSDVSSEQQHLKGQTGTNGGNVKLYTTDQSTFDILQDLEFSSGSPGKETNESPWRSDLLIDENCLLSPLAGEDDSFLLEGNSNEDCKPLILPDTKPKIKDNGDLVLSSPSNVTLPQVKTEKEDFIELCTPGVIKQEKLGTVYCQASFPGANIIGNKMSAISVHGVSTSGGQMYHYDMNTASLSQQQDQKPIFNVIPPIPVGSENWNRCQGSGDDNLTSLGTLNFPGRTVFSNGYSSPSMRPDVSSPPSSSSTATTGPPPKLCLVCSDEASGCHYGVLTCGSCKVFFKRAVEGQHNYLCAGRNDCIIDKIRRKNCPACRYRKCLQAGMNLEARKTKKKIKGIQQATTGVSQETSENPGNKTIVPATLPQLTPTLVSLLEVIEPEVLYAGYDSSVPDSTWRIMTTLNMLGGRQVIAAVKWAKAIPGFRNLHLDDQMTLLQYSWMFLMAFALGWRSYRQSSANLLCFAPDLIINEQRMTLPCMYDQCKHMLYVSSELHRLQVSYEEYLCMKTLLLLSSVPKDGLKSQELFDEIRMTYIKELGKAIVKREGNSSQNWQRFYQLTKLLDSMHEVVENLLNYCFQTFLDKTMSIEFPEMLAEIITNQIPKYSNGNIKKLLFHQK

[5] = biological target: Glucocorticoid receptor (Homo sapiens) (UniProt P04150); experiment: GR-EFC Redistribution (AID 451; calls by dose curve; note: potency is the fitted concentration of half-maximal effect); settings: CHO-K1 GR-EFC translocation, beta-gal luminescence, 2 h
Method in brief: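 CHO-K1 cells expressing nuclear EA and GR-ED fragments of b-gal; compounds titrated up to 46 uM final, 2 h at 37 C. GR nuclear translocation read as complemented b-gal luminescence after 1 h RT detection.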

[6] = biological target: Mitogen-activated protein kinase 10 (Mus musculus) (UniProt Q61831); experiment: JNK3 AlphaScreen Assay (AID 530; active = well fitted curve in either direction with a large enough effect, not every such curve was filed as active;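 note: kinase came from lysate of stimulated human HepG2 cells; signal reports phosphorylation of biotinylated GST-cJun 1-79 at Ser73 with 10 µM ATP; % is set by controls: 0 for no effect and ±100 for the full control effect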); settings: JNK3 lysate, c-Jun phosphorylation; series mostly up to 57.1 µM
Method in brief: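 HepG2 lysate (IL-1b/TNFa pre-activated) + biotin-GST-cJun 1-79 + anti-pSer73 cJun; cpd titration, 15 min RT; ATP 10 uM start; Tris pH 7.6, MgCl2, DTT, vanadate; beads in EDTA buffer; AlphaScreen.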

[7] = biological target: 3',5'-cyclic-AMP phosphodiesterase 4B (Homo sapiens) (UniProt Q07343); experiment: qHTS Assay for Inhibitors of PDE-IV (AID 607; active = well fitted activation curve with a large enough effect in the main read-out, with a control signal flat, not every such curve was filed as active; note: % of control where 0% means no effect); settings: HEK293 ACTOne CNG channel cells, membrane potential fluorescence; series mostly up to 22.9 µM
Sequence of 3',5'-cyclic-AMP phosphodiesterase 4B (Homo sapiens) (Q07343 whole entry, looked up): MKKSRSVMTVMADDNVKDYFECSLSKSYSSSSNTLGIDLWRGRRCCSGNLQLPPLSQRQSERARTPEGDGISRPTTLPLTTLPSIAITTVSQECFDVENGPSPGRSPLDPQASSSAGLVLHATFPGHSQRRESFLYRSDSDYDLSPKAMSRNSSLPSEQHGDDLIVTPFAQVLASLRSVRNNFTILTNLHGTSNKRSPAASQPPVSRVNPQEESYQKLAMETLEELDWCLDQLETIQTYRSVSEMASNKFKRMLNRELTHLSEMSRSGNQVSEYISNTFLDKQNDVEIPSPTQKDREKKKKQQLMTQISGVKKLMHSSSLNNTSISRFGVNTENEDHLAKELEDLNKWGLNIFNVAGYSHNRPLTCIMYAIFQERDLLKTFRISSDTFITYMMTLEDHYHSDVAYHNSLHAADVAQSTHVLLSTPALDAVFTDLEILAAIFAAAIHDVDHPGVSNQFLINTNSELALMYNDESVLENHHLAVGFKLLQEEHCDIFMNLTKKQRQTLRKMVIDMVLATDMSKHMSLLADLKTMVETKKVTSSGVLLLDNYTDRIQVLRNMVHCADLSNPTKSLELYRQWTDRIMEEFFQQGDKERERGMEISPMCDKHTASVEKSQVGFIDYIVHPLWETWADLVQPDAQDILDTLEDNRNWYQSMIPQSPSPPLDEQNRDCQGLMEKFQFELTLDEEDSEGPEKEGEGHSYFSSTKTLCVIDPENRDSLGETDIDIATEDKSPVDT
Method in brief: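 ACTOne HEK293 cells carry a modified cAMP-gated CNG channel and express endogenous PDE4; plated 1000 cells/well, compounds up to 22.9 uM final. Membrane-potential dye fluorescence (ex 535/em 590) was read; parental cells received 10 uM forskolin + 100 uM RO 20-1724.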

[8] = qHTS Assay for Lipid Storage Modulators (AID 1519; calls by dose curve); settings: Drosophila S3 cells, BODIPY lipid droplet/cell ratio, laser cytometry, cells loaded with oleic acid; for activity change, negative = inhibition: at 57.5 µM (top of the series)
Method in brief: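 Cells seeded at 5,000 per well were treated with compounds over a concentration series and loaded with oleic acid (400 uM, as added). Lipid droplet fluorescence (488 nm excitation, 500-530 nm channel) was read by laser-scanning cytometry and normalized to 20 uM Triacsin C.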

[9] = biological target: Dual specificity protein kinase CLK4 (Homo sapiens) (UniProt Q9HAZ1); experiment: qHTS Assay for Inhibitors of CDC-like Kinase 4 (Kinase-Glo Assay) (AID 1770); settings: recombinant Clk4, Kinase-Glo ATP depletion luminescence; series mostly up to 66.7 µM; note: nearly all actives have a fitted effect of over 65% in size; note: potency is the fitted concentration of half-maximal effect
Sequence of Dual specificity protein kinase CLK4 (Homo sapiens) (Q9HAZ1 whole entry, looked up): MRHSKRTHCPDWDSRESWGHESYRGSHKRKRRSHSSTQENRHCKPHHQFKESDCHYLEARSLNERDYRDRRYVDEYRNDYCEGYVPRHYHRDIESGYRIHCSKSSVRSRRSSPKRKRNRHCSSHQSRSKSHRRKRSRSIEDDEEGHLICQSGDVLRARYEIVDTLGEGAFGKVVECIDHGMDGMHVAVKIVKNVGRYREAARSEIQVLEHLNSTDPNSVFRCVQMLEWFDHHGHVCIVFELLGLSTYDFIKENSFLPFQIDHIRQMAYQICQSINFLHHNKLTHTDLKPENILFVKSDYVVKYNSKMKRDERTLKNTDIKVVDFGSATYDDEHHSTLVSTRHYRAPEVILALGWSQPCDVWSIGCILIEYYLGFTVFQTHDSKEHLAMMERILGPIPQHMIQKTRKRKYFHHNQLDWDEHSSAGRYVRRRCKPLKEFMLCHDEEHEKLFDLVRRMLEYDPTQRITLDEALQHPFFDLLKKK
Method in brief: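 Substrate mix (RS peptide 100 uM, ATP 1 uM) dispensed, compound pinned in, then Clk4 added to 25 nM final. Incubated 4.5 h at RT; Kinase-Glo reagent added, luminescence read after 5 min.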

[10] = biological target: Dual specificity protein kinase CLK4 (Homo sapiens) (UniProt Q9HAZ1); experiment: qHTS Assay for Inhibitors of CDC-like Kinase 4 (ADP-Glo Assay) (AID 1771); settings: recombinant CLK4, ADP-Glo luminescence; series mostly up to 80 µM; note: nearly all actives have a fitted effect of over 70% in size; note: potency is the fitted concentration of half-maximal effect
Method in brief: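 25 nM Clk4, 100 uM RS peptide, 1 uM ATP (final); 2 mM MgCl2, 0.5 mM EGTA, 2.5 mM DTT, 0.01% Triton X-100; 1 hr RT. ADP-Glo readout: ATP depletion 45 min, conversion/luciferase 30 min, luminescence.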

[11] = biological target: Dual specificity protein kinase CLK4 (Homo sapiens) (UniProt Q9HAZ1); experiment: qHTS Assay for Inhibitors of CDC-like Kinase 4 (ADP-FP Assay) (AID 1795); settings: Transcreener ADP fluorescence polarization; series mostly up to 50 µM; note: nearly all actives have a fitted effect of over 60% in size; note: potency is the fitted concentration of half-maximal effect
Method in brief: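 Clk4 6.25 nM; RS peptide 100 uM; ATP 1 uM; 25 mM Tris pH 7.5, 10 mM MgCl2; 1 h reaction. ADP detected via antibody/orange tracer FP displacement; TG003 positive control.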

[12] = biological target: Ubiquitin carboxyl-terminal hydrolase 1 (Homo sapiens) (UniProt O94782); experiment: Inhibitors of USP1/UAF1: Pilot qHTS (AID 504865); settings: purified USP1/UAF1, Ub-rhodamine cleavage fluorescence; series mostly up to 54.9 µM;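 note: rhodamine fluorescence freed from ubiquitin-rhodamine substrate followed over time; top concentration of the series differs between compounds; % is set by controls: 0 for no effect and ±100 for the full control effect; nearly all actives have a fitted effect of over 35% in size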
Sequence of Ubiquitin carboxyl-terminal hydrolase 1 (Homo sapiens) (O94782 whole entry, looked up): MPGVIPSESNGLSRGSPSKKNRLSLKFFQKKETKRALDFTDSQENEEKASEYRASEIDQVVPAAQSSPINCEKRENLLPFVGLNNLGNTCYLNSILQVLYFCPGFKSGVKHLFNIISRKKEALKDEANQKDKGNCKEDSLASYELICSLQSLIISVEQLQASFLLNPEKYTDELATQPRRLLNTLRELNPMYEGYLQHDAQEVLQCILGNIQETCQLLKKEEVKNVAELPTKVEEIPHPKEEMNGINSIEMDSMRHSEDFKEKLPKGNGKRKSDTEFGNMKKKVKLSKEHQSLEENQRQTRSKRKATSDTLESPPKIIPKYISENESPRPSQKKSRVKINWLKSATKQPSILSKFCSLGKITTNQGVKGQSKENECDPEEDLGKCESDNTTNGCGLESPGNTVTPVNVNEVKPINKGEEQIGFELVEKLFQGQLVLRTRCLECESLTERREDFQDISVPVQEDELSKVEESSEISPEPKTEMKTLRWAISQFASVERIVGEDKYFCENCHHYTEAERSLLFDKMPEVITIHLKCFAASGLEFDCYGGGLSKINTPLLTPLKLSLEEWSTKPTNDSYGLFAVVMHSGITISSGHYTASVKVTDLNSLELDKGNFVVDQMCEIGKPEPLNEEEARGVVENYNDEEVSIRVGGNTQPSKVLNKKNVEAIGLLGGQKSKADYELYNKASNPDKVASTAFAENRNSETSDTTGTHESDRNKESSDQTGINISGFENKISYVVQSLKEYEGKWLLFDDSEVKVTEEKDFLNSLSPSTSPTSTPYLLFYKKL
Method in brief: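 In 50mM HEPES pH 7.8 containing 0.5mM EDTA, 1mM TCEP, 0.1 mg/ml BSA and 0.01% Tween-20, 1nM USP1/UAF1 is exposed to compound for 15 min, then Ub-Rho (150nM final) is added and fluorescence is read over time.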

[13] = Primary qHTS for small molecule stabilizers of the endoplasmic reticulum resident proteome: Secreted ER Calcium Modulated Protein (SERCaMP) assay (AID 1508630); settings: SH-SY5Y GLuc-SERCaMP (Gaussia luciferase released on ER calcium loss) secretion, thapsigargin, luminescence; series mostly up to 38.4 µM; note: % is set by controls: 0 for no effect and ±100 for the full control effect
Method in brief: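 The SH-SY5Y reporter protocol was run at 3 concentrations up to 38.3 uM (primary) or 11 concentrations (follow-up): 16 h compound, 100 nM thapsigargin for 4 h, then extracellular luciferase luminescence.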

[14] = biological target: Cytochrome P450 1A2 (Homo sapiens) (UniProt P05177); experiment: p450-cyp1a2 (AID 410; calls by dose curve; note: potency is the fitted concentration of half-maximal effect;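 for activity change, negative = inhibition: -100% = full effect of reference inhibitor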); settings: recombinant CYP1A2, luciferin-ME demethylation, luminescence; series mostly up to 57 µM
Sequence of Cytochrome P450 1A2 (Homo sapiens) (P05177 whole entry, looked up): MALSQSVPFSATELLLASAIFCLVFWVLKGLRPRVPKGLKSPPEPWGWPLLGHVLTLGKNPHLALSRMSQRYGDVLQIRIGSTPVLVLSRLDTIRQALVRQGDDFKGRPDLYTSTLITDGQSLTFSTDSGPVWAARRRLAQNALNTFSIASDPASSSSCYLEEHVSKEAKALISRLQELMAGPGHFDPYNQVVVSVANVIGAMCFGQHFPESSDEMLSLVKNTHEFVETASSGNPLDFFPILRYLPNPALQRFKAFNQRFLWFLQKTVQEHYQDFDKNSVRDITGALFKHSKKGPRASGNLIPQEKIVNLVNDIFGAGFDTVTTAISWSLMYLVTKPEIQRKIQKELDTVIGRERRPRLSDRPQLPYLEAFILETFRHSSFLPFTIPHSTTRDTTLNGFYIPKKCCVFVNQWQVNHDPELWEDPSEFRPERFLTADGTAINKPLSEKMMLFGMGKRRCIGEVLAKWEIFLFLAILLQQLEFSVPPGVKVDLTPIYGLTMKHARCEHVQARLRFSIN
Method in brief: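 20nM CYP1A2, 100uM Luciferin-ME (=Km), 100mM KPO4; cpd 10 min RT; +NADPH regen, 60 min RT; stop/detect 20 min; luminescence. Normalized to furafylline 57 uM = full inhibition.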

[15] = biological target: Cytochrome P450 3A4 (Homo sapiens) (UniProt P08684); experiment: qHTS Assay for Activators of Cytochrome P450 3A4 (AID 885); settings: recombinant CYP3A4, Luciferin-PPXE luminescence, 60 min; series mostly up to 57.1 µM; note: nearly all actives have a fitted effect of over 65% in size
Sequence of Cytochrome P450 3A4 (Homo sapiens) (P08684 whole entry, looked up): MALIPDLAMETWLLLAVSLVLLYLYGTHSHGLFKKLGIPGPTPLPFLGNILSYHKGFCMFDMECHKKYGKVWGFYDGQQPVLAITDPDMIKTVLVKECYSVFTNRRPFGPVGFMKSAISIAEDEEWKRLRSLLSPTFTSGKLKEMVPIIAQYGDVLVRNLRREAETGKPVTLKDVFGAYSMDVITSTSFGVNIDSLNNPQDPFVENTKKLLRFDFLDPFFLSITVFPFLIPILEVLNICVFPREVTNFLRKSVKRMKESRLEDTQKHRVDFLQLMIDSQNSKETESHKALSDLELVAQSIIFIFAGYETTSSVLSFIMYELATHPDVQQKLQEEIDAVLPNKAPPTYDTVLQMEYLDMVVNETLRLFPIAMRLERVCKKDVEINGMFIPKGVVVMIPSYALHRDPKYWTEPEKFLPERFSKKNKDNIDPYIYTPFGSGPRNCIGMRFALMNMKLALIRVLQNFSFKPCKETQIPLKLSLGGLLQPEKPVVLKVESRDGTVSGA
Method in brief: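 CYP3A4 activity: Luciferin-PPXE O-dealkylation, 25uM substrate, 200mM KPO4, RT throughout. Read-out is luciferase luminescence; higher values reflect activation.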

[16] = qHTS Assay for Identification of Small Molecule Agonists for Hypoxia Response Element Signaling Pathway (AID 914; active = well fitted activation curve with a large enough effect in the signal ratio, with a control signal flat, not every such curve was filed as active; the % refers to the signal ratio; note: potency is the fitted concentration of half-maximal effect); settings: ME-180 (cervical carcinoma) HRE-bla reporter, beta-lactamase ratio, CoCl2, 17 h; activation: stronger effect = higher value
Method in brief: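 AC50 values come from titration-series %Activity, taken as the 460/530nm ratio of CCF4 fluorescence (excitation 405nm). CellSensor HRE-bla ME-180 cells were treated 17 hours at 37 C with compound plus an EC50 level of CoCl2.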

[17] = NFAT Signaling Pathway (AID 444; active = well fitted curve in either direction with a large enough effect, not every such curve was filed as active); settings: Jurkat NFAT-bla M1, carbachol, beta-lactamase ratio, 5 h; at 7.69 µM (top of the series) unless noted
Method in brief: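 Jurkat cells with NFAT-driven β-lactamase reporter and co-expressed M1 receptor, stimulated with carbachol (final 1 uM, ~EC50), compound titration, 5 h at 37 °C. CCF4 loaded 1 h at RT; 460/530 nm ratio gave %activity and AC50.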

[18] = biological target: Cytochrome P450 2D6 (Homo sapiens) (UniProt P10635); experiment: qHTS Assay for Inhibitors and Substrates of Cytochrome P450 2D6 (AID 891); settings: recombinant CYP2D6, luciferin-ME EGE luminescence; series mostly up to 57.1 µM; note: potency is the fitted concentration of half-maximal effect; nearly all actives have a fitted effect of over 60% in size
Sequence of Cytochrome P450 2D6 (Homo sapiens) (P10635 whole entry, looked up): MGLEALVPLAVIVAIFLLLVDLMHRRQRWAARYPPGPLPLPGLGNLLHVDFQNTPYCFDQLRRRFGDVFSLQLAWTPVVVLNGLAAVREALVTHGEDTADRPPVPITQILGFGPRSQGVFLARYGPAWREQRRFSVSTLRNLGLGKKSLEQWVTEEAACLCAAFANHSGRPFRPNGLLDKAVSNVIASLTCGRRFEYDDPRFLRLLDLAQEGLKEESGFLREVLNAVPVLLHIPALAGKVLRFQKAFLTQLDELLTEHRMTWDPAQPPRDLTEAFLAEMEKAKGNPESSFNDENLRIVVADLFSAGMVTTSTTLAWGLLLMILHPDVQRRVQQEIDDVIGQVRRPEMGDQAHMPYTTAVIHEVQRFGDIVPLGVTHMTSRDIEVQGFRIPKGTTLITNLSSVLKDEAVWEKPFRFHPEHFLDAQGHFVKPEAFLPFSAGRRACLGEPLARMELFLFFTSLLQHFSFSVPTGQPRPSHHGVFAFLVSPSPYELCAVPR
Method in brief: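 Luminescent read-out of luciferin formed by 5 nM human CYP2D6 demethylating 30 uM Luciferin-ME EGE (Km level) over 60 min at room temperature after NADPH regeneration addition. Data normalized to full inhibition by 1.43 uM quinidine.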

[19] = measured here: cell count channel max response
[20] = measured here: lipid channel max response

Structure (SMILES)	Potency [1]	activity change, negative = inhibition [2]	activity, negative = inhibition [3]	Potency [4]	Potency [5]	outcome [6]	Potency [7]	activity change, negative = inhibition [8]	max response [8, 19] [%]	max response [8, 20] [%]	Potency [9]	Potency [10]	Potency [11]	Potency [12]	Potency [13]	Potency [14]	Potency [15]	Potency [16]	activity change, negative = inhibition [17]	Potency [18]
COc1cccc(Cn2c(=O)c(C)nc3cnc(Nc4ccccc4)nc32)c1	> 11.4 µM (inactive)	-15.3% (inactive)	-3.72% (inactive)	> 9.22 µM (inactive)	> 46 µM (inactive)	inactive	inactive	0.284% (inactive)	11.6	9.21	inactive	inactive	inactive	inactive	inactive	–	–	–	–	–
Cn1c(=O)c(-c2cccs2)nc2cnc(N3CCNCC3)nc21	> 11.4 µM (inactive)	–	–	> 9.22 µM (inactive)	> 46 µM (inactive)	inactive	inactive	4.59% (inactive)	15.4	18.9	inactive	inactive	inactive	inactive	inactive	10 µM (active)	inactive	3.16 µM (active)	–	–
CN(C)c1ncc2nc(-c3ccccc3)c(=O)n(Cc3ccc(F)cc3)c2n1	> 11.4 µM (inactive)	–	178% [activator] (active)	> 9.22 µM (inactive)	> 46 µM (inactive)	–	inactive	0.549% (inactive)	7.88	4.69	inactive	inactive	inactive	inactive	inactive	12.6 µM (active)	–	0.501 µM (active)	–	–
COc1ccc2[nH]cc(CCNc3ncnc4ccc(-c5cccnc5)cc34)c2c1	> 11.4 µM (inactive)	–	-10.2% (inactive)	> 46 µM (inactive)	–	–	inactive	-3.03% (inactive)	-7.3	-9.11	2.24 µM (active)	2.24 µM (active)	3.16 µM (active)	inactive	inactive	0.0794 µM (active)	inactive	–	18.7% (inactive)	7.94 µM (active)
CN1CCN(c2ncc3nc(-c4cc(F)cc(F)c4)c(=O)n(CCc4ccccc4)c3n2)CC1	> 11.4 µM (inactive)	–	–	> 9.22 µM (inactive)	> 46 µM (inactive)	inactive	inactive	-3.87% (inactive)	10.6	3.66	inactive	inactive	inactive	inactive	inactive	inactive	inactive	3.16 µM (active)	–	–
CS(=O)(=O)Nc1cccc(-c2ccc3ncnc(Nc4ccccc4)c3c2)c1	> 11.4 µM (inactive)	–	-2.27% (inactive)	> 46 µM (inactive)	> 46 µM (inactive)	inactive	inactive	5.6% (inactive)	6.09	11.8	15.8 µM (active)	14.1 µM (active)	14.1 µM (active)	inactive	inactive	1 µM (active)	inactive	–	–	–
